Data reported in PubChem BioAssay (NCATS).
Records with an inconclusive call do not appear. Where a call stands in place of a potency, no number is given. The source made the active and inactive calls. Calls follow the shape of the dose curve; as a rule, active = well fitted inhibition curve with a large enough effect; inconclusive = small, poorly fitted or top-dose-only effect; inactive = flat fitted curve, though single readings scatter.

Test system: Zika virus NS2B-NS3 protease
Test: Primary screen GU AMC qHTS for Zika virus inhibitors (AID 1347154); also: nearly all actives have a fitted effect of over 70% in size
Conditions: Zika NS2B-NS3 unlinked protease, AMC fluorogenic substrate; series mostly up to 54.1 µM
Outline: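 Unlinked Zika NS2B hydrophilic domain–NS3 protease complex at 25 nM in 10 mM Tris-HCl pH 8.0, 0.01% Tween 20, with an AMC peptide substrate. Fluorescence change (340/450 nm) over 15 min at room temperature, normalized to controls, fitted to 4-parameter Hill.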

| Compound | Potency |
| --- | --- |
| O=C(NCCO[N+](=O)[O-])c1cccnc1 | inactive |
| Cc1cc2c(s1)Nc1ccccc1N=C2N1CCN(C)CC1 | inactive |
| Cc1ccc(S(=O)(=O)NC(=O)NN2CC3CCCC3C2)cc1 (configuration not stated) | inactive |
| Nc1ccc(S(N)(=O)=O)cc1 | inactive |
| CC1Cc2ccccc2N1NC(=O)c1ccc(Cl)c(S(N)(=O)=O)c1 (configuration not stated) | inactive |
| Cn1c(NCCN(CCO)CCCc2ccc([N+](=O)[O-])cc2)cc(=O)n(C)c1=O | inactive |
| CCCc1cc(=O)[nH]c(=S)[nH]1 | inactive |
| O=P(O)(O)C(O)(Cn1ccnc1)P(=O)(O)O | inactive |
| CC(C)c1nc(CN(C)C(=O)N[C@H](C(=O)N[C@@H](Cc2ccccc2)C[C@H](O)[C@H](Cc2ccccc2)NC(=O)OCc2cncs2)C(C)C)cs1 | inactive |
| N=C(N=C(N)N)N1CCOCC1 | inactive |
| Cc1cc(=O)c2c(O)c3c(O)cc(=O)c4c3c3c(cc(O)c1c23)C(C)(C)C=4O | inactive |
| CC(C)[N+]1(C)[C@@H]2CC[C@H]1CC(OC(=O)C(CO)c1ccccc1)C2 (some centres not stated) | inactive |
| COc1cc(Nc2c(C#N)cnc3cc(OCCCN4CCN(C)CC4)c(OC)cc23)c(Cl)cc1Cl | inactive |
| COc1ccc(C2(C#N)CCC(C(=O)O)CC2)cc1OC1CCCC1 (configuration not stated) | inactive |
| Cc1ccc(C)c(OCCCC(C)(C)C(=O)O)c1 | inactive |
| O=C(O)CCNC(=O)c1ccc(N=Nc2ccc(O)c(C(=O)O)c2)cc1 | inactive |

| Compound | Potency |
| --- | --- |
| Clc1ccc(C(Cn2ccnc2)OCc2ccc(Sc3ccccc3)cc2)c(Cl)c1 (configuration not stated) | inactive |
| O=C(OC1C[C@H]2CC[C@@H](C1)[N+]21CCCC1)C(O)(c1ccccc1)c1ccccc1 (some centres not stated) | inactive |
| CCCCN(CCCC)CCC(O)c1cc2c(Cl)cc(Cl)cc2c2cc(C(F)(F)F)ccc12 (configuration not stated) | inactive |
| CCOC(=O)c1c(C)n(C)c2ccc(O)cc12 | inactive |
| CCC[C@@H]1C[C@@H](C(=O)N[C@@H]([C@H]2O[C@H](SC)[C@H](O)[C@@H](O)[C@H]2O)[C@@H](C)O)N(C)C1 | inactive |
| CCC1=C(C)CN(C(=O)NCCc2ccc(S(=O)(=O)NC(=O)NC3CCC(C)CC3)cc2)C1=O (configuration not stated) | inactive |
| CN(c1nccc(=O)[nH]1)C1CCN(c2nc3ccccc3n2Cc2ccc(F)cc2)CC1 | inactive |
| CC(=O)Nc1ccc(O)cc1 | inactive |
| Nc1cc(C(Cl)=C(Cl)Cl)c(S(N)(=O)=O)cc1S(N)(=O)=O | inactive |
| Cc1nccn1CC1CCc2c(c3ccccc3n2C)C1=O (configuration not stated) | inactive |
| Cc1cccc(CN2CCN(C(c3ccccc3)c3ccc(Cl)cc3)CC2)c1 (configuration not stated) | inactive |
| CN(C)C(=O)COC(=O)Cc1ccc(OC(=O)c2ccc(N=C(N)N)cc2)cc1 | inactive |
| CCCCCCCCCCCCCCCCCCCCCCO | inactive |
| Cc1nc2n(c(=O)c1CCN1CCC(c3noc4cc(F)ccc34)CC1)CCCC2 | inactive |
| CN1CCC(=C2c3ccccc3CCc3sccc32)CC1 | inactive |
| Cc1cc2cc3c(C)cc(=O)oc3c(C)c2o1 | inactive |
